Source: PubChem BioAssay AID720621 (The Scripps Research Institute Molecular Screening Center, 2013)
Some of the results follow. A number with no mark means an inactive call.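 Rule for the calls: active = inhibition above the mean of test compounds lying between the control limits plus 3 SD of those (cut at about 14% in these data); inactive = the rest.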

Molecular target: Fibrinogen beta chain (Homo sapiens) (UniProt P02675)
Test: DD(E) binders in alternate-peptide displacement assay, confirmation, counter-screen for fibrin DD(E)-Tn6 binding project, biochemical, fluorescence polarization, human fibrin (AID 720621);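 note: 0% = median of compound wells and 100% = wells with Aha-Tn7 blocking peptide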
Details: TRITC-Tn6 fluorescence polarization displacement, at 8.3 µM, hits give high values, 0% = median of compound wells, not DMSO

Chain of Fibrinogen beta chain (Homo sapiens) (P02675 whole entry, looked up): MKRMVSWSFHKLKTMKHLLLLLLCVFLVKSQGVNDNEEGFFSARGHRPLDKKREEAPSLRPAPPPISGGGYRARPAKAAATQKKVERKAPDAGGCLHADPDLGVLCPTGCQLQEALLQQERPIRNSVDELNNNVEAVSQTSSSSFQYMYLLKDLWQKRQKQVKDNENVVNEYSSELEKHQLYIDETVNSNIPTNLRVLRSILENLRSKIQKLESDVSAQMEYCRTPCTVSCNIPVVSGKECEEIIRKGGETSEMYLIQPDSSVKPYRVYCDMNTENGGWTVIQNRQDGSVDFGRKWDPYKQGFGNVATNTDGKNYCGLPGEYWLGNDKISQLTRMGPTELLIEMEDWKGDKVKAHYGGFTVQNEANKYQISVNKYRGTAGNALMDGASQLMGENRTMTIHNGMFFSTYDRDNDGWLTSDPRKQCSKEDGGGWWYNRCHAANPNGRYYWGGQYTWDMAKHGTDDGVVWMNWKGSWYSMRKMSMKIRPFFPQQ

SMILES	inhibition [%]
COc1cc(NC(=O)c2ccc(CNc3c(N4CCCC4)c(=O)c3=O)cc2)cc(OC)c1OC	-3.04
CCc1cc(-c2nnc(SCC(=O)NC3CC3)n2C)cs1	0.11
COc1ccc(Nc2nc(-c3cccnc3)nc3ccccc23)cn1	1.38
CCC1C(=O)NCCN1C(=O)c1ccc2nc(Cc3ccc(OC)cc3)oc2c1 (stereo not given)	-2.38
CONc1nc2nonc2nc1NOC	0.1
CCc1ccccc1NC(=S)Nc1cc(OC)c(NC(=O)C(C)C)cc1OC	2.55
Cc1ccc(NC(=O)CN2CCc3ccccc3C2)cc1	-3.5
Cc1nnsc1S(=O)(=O)Cc1ccccc1Cl	-7.19
Cc1cc2cc(CNC(=O)c3ccc(S(=O)(=O)N4CCOCC4)cc3)ccc2[nH]1	-5.66
Cc1cc2ccccc2n1CCNC(=O)COc1ccc2ccccc2c1	4.66
